Bioassay records deposited in PubChem BioAssay by several laboratories.
The list is not random: actives were taken first. Their share in the collection is about 1.4%.
S1P2 blocker: antagonists of human S1P2 receptor; 97,000 tested, 0.21% active; cell-based S1P2 antagonist assay, inhibition at 5 uM; O95136; inhibition, % at 5 µM; in the data active = inhibition above about 45%;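 note: CRE beta-lactamase reporter cells expressing human S1P2 stimulated with S1P; 0% = agonist at EC80 alone and 100% = agonist plus reference antagonist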
Target sequence (O95136 whole entry, looked up): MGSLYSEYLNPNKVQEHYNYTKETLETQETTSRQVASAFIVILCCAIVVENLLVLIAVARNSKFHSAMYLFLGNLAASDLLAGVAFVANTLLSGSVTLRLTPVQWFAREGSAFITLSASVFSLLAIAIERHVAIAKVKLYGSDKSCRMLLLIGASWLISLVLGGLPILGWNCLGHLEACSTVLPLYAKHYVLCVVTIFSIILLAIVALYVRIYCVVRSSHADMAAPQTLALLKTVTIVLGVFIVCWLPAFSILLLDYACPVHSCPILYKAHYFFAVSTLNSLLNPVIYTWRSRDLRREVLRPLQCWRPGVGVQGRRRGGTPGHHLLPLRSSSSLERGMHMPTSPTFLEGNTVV
S1P2 ag: S1P2 (human) receptor agonism; O95136; S1P2-expressing cell line, agonist reporter read-out; activation, % at 4.5 µM; 97,000 tested, 0.46% active; AID 729; in the data active = activation above about 16%;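 note: 0% = vehicle low control and 100% = maximal reference agonist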
Mac1 fbg inh: blocks human CD11b/CD18 adhesion to fibrinogen; K562 CD11b/CD18 adhesion to fibrinogen, ATPlite luminescence; Mn2+ added to activate the integrin; inhibition, % at 10 µM; 93,000 tested, 0.54% active;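 active = primary inhibition of 50% or more at 10 µM, then 40% or more on retest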
GALR2 blocker: blocks the human galanin receptor 2; inhibition, % at 4 µM; GALR2-expressing cells, antagonist mode; 140,000 tested, 0.39% active; AID 828;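 note: cells stimulated with galanin 1-16 at roughly its EC80; 0% = agonist challenge control and 100% = basal control without agonist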
GALR2 agonist: activates the human galanin receptor 2; O43603; GALR2-expressing cells, agonist activation read-out; activation, % (no concentration beside the values); 140,000 tested, 0.48% active; in the data active = activation above about 5%, passing the limit was not always enough;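 note: 0% = vehicle buffer wells and 100% = reference agonist at full effect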
CD11b adhes enh: CD11b/CD18-fibrinogen binding enhancement. K562 CD11b/CD18 adhesion to fibrinogen, ATPlite luminescence. activation, % at 10 µM. P05107+P11215. 93,000 tested, 0.07% active;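 active = 10 µM primary screen giving 50% or more activity, confirmed by 40% or more on retest at that dose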
GALR2 agon conf: confirmation of human galanin receptor 2 (GALR2) agonists; activation, % at 5.6 µM; AID 864; GALR2-expressing cells, agonist activation; shares compounds with GALR2 agonist; 460 tested, 10% active; in the data active = activation above about 8.4%;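 note: 0% = buffer-only vehicle wells and 100% = full reference agonist response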
BLA activ ctr: counter-screen for GALR2 agonists: beta-lactamase reporter activators. shares compounds with GALR2 agonist. CHO NFAT-bla reporter, beta-lactamase FRET activation. activation, % at 5.6 µM. 460 tested, 10% active;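 active = activation above the screen-wide mean activation plus 3 SD, cut at about 8% in these data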;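 note: 0% = DMSO with PBS wells and 100% = thapsigargin positive control wells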
GALR2 ant conf: confirmation of human galanin receptor 2 (GALR2) antagonists. shares compounds with GALR2 blocker. GALR2-expressing cells, antagonist mode, inhibition. inhibition, % at 4 µM. 480 tested, 60% active. AID 866;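 note: cells stimulated with galanin at about its EC80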
BLA inh counter: beta-lactamase inhibition, GALR2 counterscreen; CHO NFAT-BLA reporter, beta-lactamase FRET, thapsigargin-stimulated; shares compounds with GALR2 blocker; 480 tested, 36% active; inhibition, % at 4.2 µM;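 active = inhibition above the mean inhibition across tested compounds plus 3 SD, cut at about 27% in these data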;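 note: 0% = 500 nM thapsigargin stimulated wells and 100% = unstimulated BSA only wells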
Active calls of the source: *. Cut-off read from the data, not from the text of the source, unless noted: active = inhibition above about 27%; inactive = the rest.

What do the screens show for `O[C@H]1[C@H](O)[C@@H](O)CN2CC[C@H](O)[C@H]12`?
GALR2 blocker: 7; GALR2 agonist: -1

How did Fc1ccc(CNCCc2ccccc2F)cc1 do in these assays?
GALR2 blocker: -1; GALR2 agonist: -2

How did O=C(c1cccs1)N1C2CCC1CC(O)(c1cccnc1)C2 (centres undefined) do in these assays?
S1P2 blocker: 10; S1P2 ag: -2; Mac1 fbg inh: -25; GALR2 blocker: -10; GALR2 agonist: -2; CD11b adhes enh: -3

How did CCOC(=O)c1c(N)n(Cc2ccco2)c2nc3ccccc3nc12 do in these assays?
S1P2 blocker: -17; S1P2 ag: 1; Mac1 fbg inh: -6; GALR2 blocker: 15; GALR2 agonist: 2; CD11b adhes enh: -7

How did COc1cc(/C=C(/C)[N+](=O)[O-])ccc1OCc1ccccc1Cl do in these assays?
GALR2 blocker: 4; GALR2 agonist: 11*; GALR2 agon conf: 0; BLA activ ctr: -9

Results for NCCc1c[nH]c2ccccc12 ?
GALR2 blocker: 4; GALR2 agonist: 1

How did CCCCn1c(NC(=O)c2ccco2)c(C(=O)OCC)c2nc3ccccc3nc21 do in these assays?
S1P2 blocker: 17; S1P2 ag: -3; Mac1 fbg inh: 3; GALR2 blocker: 1; GALR2 agonist: 0; CD11b adhes enh: 0

Results for CCOC(=O)C(NC(=O)CCl)(Nc1ccc(C(O)(C(=O)OCC)C(F)(F)F)cc1)C(F)(F)F (centres undefined) ?
GALR2 blocker: -5; GALR2 agonist: 1

Results for COc1ccc(OCC(=O)Nc2ccc(Cl)cc2C(=O)c2ccccc2)cc1 ?
S1P2 blocker: -5; S1P2 ag: -2; Mac1 fbg inh: -11; GALR2 blocker: -14; GALR2 agonist: 10; CD11b adhes enh: 1; GALR2 agon conf: -1; BLA activ ctr: -3

Results for CN1CCC(O)(c2ccccc2)C(C(=O)c2ccccc2)C1 (centres undefined) ?
Mac1 fbg inh: -10; GALR2 blocker: -7; GALR2 agonist: -1; CD11b adhes enh: 8

What do the screens show for `CCCNC(=O)c1c(N)n(CC2CCCO2)c2nc3ccccc3nc12` (centres undefined)?
S1P2 blocker: -14; S1P2 ag: 7; Mac1 fbg inh: 15; GALR2 blocker: 7; GALR2 agonist: 8; CD11b adhes enh: 1

What do the screens show for `COc1ccc(Cn2c(N)c(C(=O)NCc3ccco3)c3nc4ccccc4nc32)cc1`?
S1P2 blocker: -9; S1P2 ag: 13; GALR2 blocker: -11; GALR2 agonist: 13*; GALR2 agon conf: 8.6*; BLA activ ctr: 16*

Results for O=C(CCCN1CCC2(CC1)C(=O)NCN2c1ccccc1)c1ccc(F)cc1 ?
GALR2 blocker: 10; GALR2 agonist: 16*; GALR2 agon conf: 8.8*; BLA activ ctr: 14*

What do the screens show for `O=C(c1cc2c(s1)-c1ccccc1OC2)N1CCC2(CC1)OCCO2`?
S1P2 blocker: -23; S1P2 ag: -3; Mac1 fbg inh: -2; GALR2 blocker: -7; GALR2 agonist: 0; CD11b adhes enh: 2

How did CN(C)CCc1nc2ccccc2c(=O)n1-c1ccccc1 do in these assays?
S1P2 blocker: -12; S1P2 ag: 4; Mac1 fbg inh: -42; GALR2 blocker: -15; GALR2 agonist: 32*; CD11b adhes enh: 3; GALR2 agon conf: -1; BLA activ ctr: -1

Results for CC(=O)OC(C)(C)/C=C/C(=O)[C@](C)(O)[C@H]1[C@H](O)C[C@@]2(C)[C@@H]3CC=C4[C@H](C[C@H](O)C(=O)C4(C)C)[C@]3(C)C(=O)C[C@]12C ?
GALR2 blocker: 72*; GALR2 agonist: -3; GALR2 ant conf: 87*; BLA inh counter: 102*

How did N#Cc1cc2c(nc1SCC(=O)Nc1cc(Cl)ccc1Cl)C1CCN2CC1 do in these assays?
S1P2 blocker: -47; S1P2 ag: 14; GALR2 blocker: 3; GALR2 agonist: 11; GALR2 agon conf: 1; BLA activ ctr: 1

What do the screens show for `C=CCn1c(O)c(/C=C2/C=CC=N2)c(=O)[nH]c1=O`?
Mac1 fbg inh: 17; GALR2 blocker: 35*; GALR2 agonist: -1; CD11b adhes enh: 3; GALR2 ant conf: 25; BLA inh counter: 10

How did CN1C(=O)N(C)C(=O)C2(Cc3c(nc4ccccn4c3=O)N3CCC(Cc4ccccc4)CC32)C1=O (centres undefined) do in these assays?
Mac1 fbg inh: -3; CD11b adhes enh: -3

How did Nc1cc(Cl)c2nonc2c1[N+](=O)[O-] do in these assays?
Mac1 fbg inh: -2; GALR2 blocker: 37*; GALR2 agonist: 4; CD11b adhes enh: 5; GALR2 ant conf: 35*; BLA inh counter: 12

How did O=C(COc1ccccc1)Nc1ccc(Cl)cc1C(=O)c1ccccc1 do in these assays?
Mac1 fbg inh: -4; GALR2 blocker: 8; GALR2 agonist: 0; CD11b adhes enh: 2

How did CC(=O)OC1(c2ccc(C)cc2)CN2CCC1c1ccccc12 (centres undefined) do in these assays?
S1P2 blocker: 2; S1P2 ag: -4; Mac1 fbg inh: -7; GALR2 blocker: 39*; GALR2 agonist: -2; CD11b adhes enh: 0; GALR2 ant conf: 17; BLA inh counter: 14

What do the screens show for `COc1cc(/C=C/[N+](=O)[O-])ccc1O`?
GALR2 blocker: 52*; GALR2 agonist: -2; GALR2 ant conf: 55*; BLA inh counter: 23

What do the screens show for `O=P(N[C@@H](c1ccccc1)[C@@H]1C[C@H]1CO)(c1ccccc1)c1ccccc1`?
GALR2 blocker: 8; GALR2 agonist: -1

Results for CCN(c1ccc(C(O)(C(=O)OC)C(F)(F)F)cc1)S(=O)(=O)c1ccccc1 (centres undefined) ?
Mac1 fbg inh: -7; GALR2 blocker: 7; GALR2 agonist: 16*; CD11b adhes enh: -1; GALR2 agon conf: 0; BLA activ ctr: -1

What do the screens show for `O=C(Nc1ccc(Cl)cc1)Nc1nccs1`?
S1P2 blocker: 13; S1P2 ag: 53*; GALR2 blocker: 14; GALR2 agonist: 0
